From PubChem BioAssay
Where “and” joins values, the source holds several entries; their conditions need not be identical. Equal values may be shown once. Calls of active or inactive are those of the source. Unless noted, how the calls were made is not given here.

What was measured:
[1] = compounds altering circadian rhythm period length – cell-based, LOPAC library, luminescence reporter (AID 2774); settings: circadian reporter cells, at 7 µM, actives lie on both sides;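 further: values are relative to mean of DMSO wells on each plate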
[2] = tested on: Hepatitis C virus NS3 helicase; experiment: blockers of NS3h binding to ssDNA – biochemical, fluorescence polarization, LOPAC1280 library, primary screen (AID 687035; in the data active means inhibition above about 37%); settings: Purified HCV NS3 helicase, Cy5-dT15 ssDNA binding fluorescence polarization; stronger effect = higher value; concentration not given here
[3] = compounds altering Cy5-DNA-NS3h complex signal – biochemical, LOPAC1280, artefact control for HCV NS3 helicase inhibitor project (AID 687037); settings: Cy5-DNA-NS3h complex fluorescence interference counterscreen
[4] = viability loss with induced miR-34 in A549 – imaging, A549 dox-inducible miR-34, nuclei and caspase counts, primary screen (AID 1347080;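 active means compounds whose cell count with miR-34 switched on is under 0.7 times the count with it off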); settings: A549 miR-34 inducible, Hoechst nuclei count, 48 h
[5] = galactose survival enhancers in mitochondrial complex I cybrids – cell-based, galactose medium, ATP luminescence, primary screen (AID 1645843;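 active means z-score of at least 1.8 in each of two replicates, scored against plate mean and spread of sample wells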;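 further: positive z means more ATP and so rescue of galactose-driven cybrid death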); settings: complex I mutant cybrid cells, 72 h, stronger effect = higher value
[6] = compounds altering viability of human ES cells (AID 493140); settings: human embryonic stem cell survival screen; stronger effect = higher value;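 further: cells exposed to compounds for four days before counting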
[7] = P. berghei load reduction in hepatocytes – cell-based, HepG2, luciferase luminescence, HepG2 viability, primary screen (AID 624349; in the data active means parasite load remaining mostly below about 12%, no sharp cut-off; inactive means mostly above about 10%;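 further: 100% = mean of DMSO negative control wells on the same plate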); settings: P. berghei liver stage in HepG2, luciferase luminescence, concentration not given here; parasite load remaining: stronger effect = lower value; viability: measured here: HepG2 viability without parasites
[8] = stronger effect = lower value, cell number ratio, induced over uninduced
[9] = measured here: relative caspase fold change +Dox/-Dox
[10] = measured here: total cells with miR-34 induction, stronger effect = lower value
[11] = measured here: total cells without miR-34 induction

Row | Compound | period change [1] | inhibition [2] | fluorescence ratio (interference) [3] | fold change [4, 8] | fold change [4, 9] | cell count [4, 10] | cell count [4, 11] | z-score [5] | survival [6] | parasite load remaining [7] | viability [7]
1 | CC[C@@H]1Cc2cc(O)ccc2C2=C1c1ccc(O)cc1C[C@H]2CC | -0.02 h (inactive) | 0% (inactive) | 1 (inactive) | 1.3 (inactive) | 0.93 | 4580 | 3520 | -0.765 (inactive) | – | – | –
2 | NCCC(=O)NCCc1cnc[nH]1 | 0.085 h (inactive) | – | – | 0.903 (inactive) | 1.35 | 9030 | 10000 | – | 7.75 (inactive) | 133% (inactive) and 73.6% (inactive) | 94% and 70.5%
3 | N=c1ccn2c(n1)OC1[C@@H](O)[C@@H](CO)O[C@H]12 (some centres not stated) | -0.115 h (inactive) | -5% (inactive) | 1 (inactive) | 1.14 (inactive) | 1.55 | 1970 | 1730 | -1.23 (inactive) | – | – | –
4 | Nc1nc(SCc2ccc([N+](=O)[O-])cc2)c2ncn([C@@H]3O[C@H](CO)[C@H](O)C3O)c2n1 (some centres not stated) | -0.105 h (inactive) | -2% (inactive) | 0.9 (inactive) | 1.08 (inactive) | 0.784 | 10100 | 9310 | -0.085 (inactive) | – | – | –
5 | CCSC(N)=Nc1ccc(C(F)(F)F)cc1 | 0.125 h (inactive) | – | – | 1.02 (inactive) | 0.833 | 5930 | 5830 | – | – | – | –
6 | Cc1ccc2c(c1)C(N1CCN(C)CC1)=Nc1cccnc1N2 | 0.2 h (inactive) | -2% (inactive) | 1 (inactive) | 1 (inactive) | 1.15 | 8670 | 8630 | 0.01 (inactive) | – | – | –
7 | Nc1ccn([C@@H]2O[C@H](CO)[C@@H](O)[C@@H]2O)c(=O)n1 | -0.07 h (inactive) | -4% (inactive) | 0.9 (inactive) | 0.984 (inactive) | 1.55 | 1860 | 1890 | -0.93 (inactive) | – | – | –
8 | Cc1nc(N=Nc2cc(S(=O)(=O)O)c3cc([N+](=O)[O-])cc(S(=O)(=O)O)c3c2)c(COP(=O)(O)O)c(C=O)c1O | -0.275 h (inactive) | 58% (active) | 0.8 (active) | 1.02 (inactive) | 1.61 | 10500 | 10300 | 1.9 (active) | – | – | –
9 | N#C/C(=C\c1ccc(O)c(O)c1)C(=O)c1ccc(O)c(O)c1 | -0.055 h (inactive) | 100% (active) | 1 (inactive) | 0.979 (inactive) | 1.26 | 9140 | 9340 | -0.355 (inactive) | – | – | –
10 | N=C(N)SCCc1cccc(CCSC(=N)N)c1 | 0.115 h (inactive) | – | – | 1.01 (inactive) | 0.632 | 6390 | 6310 | – | – | – | –
11 | N#C/C(=C\c1ccc(O)c(O)c1)C(=O)NCCCNC(=O)/C(C#N)=C/c1ccc(O)c(O)c1 | -0.285 h (inactive) | 37% (active) | 1 (inactive) | 0.987 (inactive) | 1.18 | 9720 | 9850 | -0.275 (inactive) | – | – | –
